# Measured values as given in PubChem BioAssay AID1159580 (chemical genetic matrix, 2015).
# The whole screen tested about 5,500 compounds, of which about 2,000 (36%) were called active. Roughly 18% stayed inconclusive and do not appear here. The list shows a part of the results. Unmarked numbers belong to inactive results. Cut-off read from the data, not from the text of the source: active = normalized growth mostly below about 0.91 (no sharp cut-off); inconclusive = no clear call, values can overlap the other calls; inactive = mostly above about 0.92.
# Experiment: chemical genetic growth profiling, strain panel (AID 1159580);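 note: tested at 20 µM; growth read once vehicle control cultures reached saturation at 30 °C; 1 = growth at the plate median or of vehicle wells; lower values mean less growth of the strain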
# Settings: growth OD
# [1] = S. cerevisiae deletion strains, locus YDL101C, strain DUN1, active compounds read low
# [2] = S. cerevisiae deletion strains, locus YHR030C, strain SLT2, active compounds read low
smiles,measurement,setting,value
O=C(NCCSCc1cccc(C(F)(F)F)c1)c1ccc(Cl)cc1,normalized growth,"S. cerevisiae deletion strains, locus YAR019C, strain CDC15, active compounds read low",0.968
same,normalized growth,"S. cerevisiae deletion strains, locus YBL105C, strain PKC1, active compounds read low",0.965
same,normalized growth,"S. cerevisiae deletion strains, locus YBR135W, strain CKS1, active compounds read low",0.953
same,normalized growth,"S. cerevisiae deletion strains, locus YBR136W, strain MEC1, active compounds read low",0.979
same,normalized growth,"S. cerevisiae deletion strains, locus YBR160W, strain CDC28, active compounds read low",0.964
same,normalized growth,"S. cerevisiae deletion strains, locus YDL017W, strain CDC7, active compounds read low",0.971
same,normalized growth,"S. cerevisiae deletion strains, locus YDL028C, strain MPS1, active compounds read low",0.947
same,normalized growth,[1],0.975
same,normalized growth,"S. cerevisiae deletion strains, locus YDL108W, strain KIN28, active compounds read low",0.961
same,normalized growth,"S. cerevisiae deletion strains, locus YDL132W, strain cdc53, active compounds read low",0.96
same,normalized growth,"S. cerevisiae deletion strains, locus YDL214C, strain PRR2, active compounds read low",0.891
same,normalized growth,"S. cerevisiae deletion strains, locus YDR052C, strain DBF4, active compounds read low",0.982
same,normalized growth,"S. cerevisiae deletion strains, locus YDR054C, strain cdc34, active compounds read low",0.955
same,normalized growth,"S. cerevisiae deletion strains, locus YDR226W, strain ADK1, active compounds read low",0.973
same,normalized growth,"S. cerevisiae deletion strains, locus YDR477W, strain SNF1, active compounds read low",0.894
same,normalized growth,"S. cerevisiae deletion strains, locus YER123W, strain YCK3, active compounds read low",0.851
same,normalized growth,"S. cerevisiae deletion strains, locus YER133W, strain GLC7, active compounds read low",0.916
same,normalized growth,"S. cerevisiae deletion strains, locus YFL009W, strain cdc4, active compounds read low",0.961
same,normalized growth,"S. cerevisiae deletion strains, locus YFL029C, strain CAK1, active compounds read low",0.965
same,normalized growth,"S. cerevisiae deletion strains, locus YFR003C, strain YPI1, active compounds read low",0.964
same,normalized growth,"S. cerevisiae deletion strains, locus YFR019W, strain FAB1, active compounds read low",0.964
same,normalized growth,"S. cerevisiae deletion strains, locus YFR028C, strain CDC14, active compounds read low",0.965
same,normalized growth,"S. cerevisiae deletion strains, locus YGR040W, strain KSS1, active compounds read low",0.905
same,normalized growth,"S. cerevisiae deletion strains, locus YGR052W, strain FMP48, active compounds read low",0.826
same,normalized growth,"S. cerevisiae deletion strains, locus YGR092W, strain DBF2, active compounds read low",0.733
same,normalized growth,[2],0.614 (active)
same,normalized growth,"S. cerevisiae deletion strains, locus YHR079C, strain IRE1, active compounds read low",0.72
same,normalized growth,"S. cerevisiae deletion strains, locus YHR082C, strain KSP1, active compounds read low",0.871
same,normalized growth,"S. cerevisiae deletion strains, locus YHR205W, strain SCH9, active compounds read low",0.738
same,normalized growth,"S. cerevisiae deletion strains, locus YIL147C, strain SLN1, active compounds read low",0.97
same,normalized growth,"S. cerevisiae deletion strains, locus YJL095W, strain BCK1, active compounds read low",0.743
same,normalized growth,"S. cerevisiae deletion strains, locus YJL128C, strain PBS2, active compounds read low",0.887
same,normalized growth,"S. cerevisiae deletion strains, locus YJL157C, strain FAR1, active compounds read low",0.918
same,normalized growth,"S. cerevisiae deletion strains, locus YJR016C, strain ILV3, active compounds read low",0.959
same,normalized growth,"S. cerevisiae deletion strains, locus YJR066W, strain TOR1 (second series), active compounds read low",0.897
same,normalized growth,"S. cerevisiae deletion strains, locus YJR066W, strain TOR1, active compounds read low",0.769
same,normalized growth,"S. cerevisiae deletion strains, locus YKL048C, strain ELM1, active compounds read low",0.963
same,normalized growth,"S. cerevisiae deletion strains, locus YKL067W, strain YNK1, active compounds read low",0.864
same,normalized growth,"S. cerevisiae deletion strains, locus YKL101W, strain HSL1, active compounds read low",0.917
same,normalized growth,"S. cerevisiae deletion strains, locus YKL193C, strain SDS22, active compounds read low",0.962
same,normalized growth,"S. cerevisiae deletion strains, locus YKL203C, strain TOR2, active compounds read low",0.988
same,normalized growth,"S. cerevisiae deletion strains, locus YLR113W, strain HOG1, active compounds read low",0.736 (active)
same,normalized growth,"S. cerevisiae deletion strains, locus YLR133W, strain CKI1, active compounds read low",0.902
same,normalized growth,"S. cerevisiae deletion strains, locus YLR403W, strain SFP1, active compounds read low",0.896
same,normalized growth,"S. cerevisiae deletion strains, locus YML070W, strain DAK1, active compounds read low",0.903
same,normalized growth,"S. cerevisiae deletion strains, locus YMR001C, strain CDC5, active compounds read low",0.963
same,normalized growth,"S. cerevisiae deletion strains, locus YMR205C, strain PFK2 (second series), active compounds read low",0.885
same,normalized growth,"S. cerevisiae deletion strains, locus YMR277W, strain FCP1, active compounds read low",0.951
same,normalized growth,"S. cerevisiae deletion strains, locus YNL006W, strain LST8, active compounds read low",0.967
same,normalized growth,"S. cerevisiae deletion strains, locus YNL020C, strain ARK1, active compounds read low",0.896
same,normalized growth,"S. cerevisiae deletion strains, locus YNL161W, strain CBK1, active compounds read low",0.973
same,normalized growth,"S. cerevisiae deletion strains, locus YNL183C, strain NPR1, active compounds read low",0.819
same,normalized growth,"S. cerevisiae deletion strains, locus YNL207W, strain RIO2, active compounds read low",0.969
same,normalized growth,"S. cerevisiae deletion strains, locus YNL222W, strain SSU72, active compounds read low",0.965
same,normalized growth,"S. cerevisiae deletion strains, locus YNL307C, strain MCK1 (second series), active compounds read low",0.86
same,normalized growth,"S. cerevisiae deletion strains, locus YOL078W, strain AVO1, active compounds read low",0.963
same,normalized growth,"S. cerevisiae deletion strains, locus YOL136C, strain PFK27, active compounds read low",0.896
same,normalized growth,"S. cerevisiae deletion strains, locus YOR061W, strain CKA2, active compounds read low",0.849
same,normalized growth,"S. cerevisiae deletion strains, locus YOR119C, strain RIO1, active compounds read low",0.916
same,normalized growth,"S. cerevisiae deletion strains, locus YOR231W, strain MKK1, active compounds read low",0.764
same,normalized growth,"S. cerevisiae deletion strains, locus YOR329C, strain SCD5, active compounds read low",0.965
same,normalized growth,"S. cerevisiae deletion strains, locus YPL031C, strain PHO85, active compounds read low",0.892
same,normalized growth,"S. cerevisiae deletion strains, locus YPL153C, strain RAD53, active compounds read low",0.892
same,normalized growth,"S. cerevisiae deletion strains, locus YPL204W, strain HRR25, active compounds read low",0.886
same,normalized growth,"S. cerevisiae deletion strains, locus YPL209C, strain IPL1, active compounds read low",0.968
same,normalized growth,"S. cerevisiae deletion strains, locus YPL256C, strain CLN2, active compounds read low",0.797 (active)
same,normalized growth,"S. cerevisiae deletion strains, locus YPR025C, strain CCL1, active compounds read low",0.957
same,normalized growth,"S. cerevisiae deletion strains, locus YPR106W, strain ISR1, active compounds read low",0.947
same,normalized growth,"S. cerevisiae deletion strains, locus YPR111W, strain DBF20, active compounds read low",0.93
same,normalized growth,"S. cerevisiae deletion strains, strain NNK1, active compounds read low",0.954
same,normalized growth,"S. cerevisiae deletion strains, strain TSCII, active compounds read low",0.959
CCCCNC(=O)NCCSCc1ccco1,normalized growth,"S. cerevisiae deletion strains, locus YAL013W, strain DEP1, active compounds read low",1.01
same,normalized growth,"S. cerevisiae deletion strains, locus YBR229C, strain ROT2, active compounds read low",0.986
same,normalized growth,[1],0.982
same,normalized growth,"S. cerevisiae deletion strains, locus YDL134C, strain PPH21, active compounds read low",0.993
same,normalized growth,"S. cerevisiae deletion strains, locus YDR150W, strain NUM1, active compounds read low",1
same,normalized growth,"S. cerevisiae deletion strains, locus YEL061C, strain CIN8, active compounds read low",0.98
same,normalized growth,"S. cerevisiae deletion strains, locus YGR078C, strain PAC10, active compounds read low",0.994
same,normalized growth,[2],1.02
same,normalized growth,"S. cerevisiae deletion strains, locus YHR087W, strain rtc3, active compounds read low",0.99
same,normalized growth,"S. cerevisiae deletion strains, locus YJR043C, strain POL32, active compounds read low",1.01
same,normalized growth,"S. cerevisiae deletion strains, locus YJR075W, strain HOC1, active compounds read low",1.01
same,normalized growth,"S. cerevisiae deletion strains, locus YLR039C, strain RIC1, active compounds read low",1
same,normalized growth,"S. cerevisiae deletion strains, locus YLR058C, strain SHM2 (second series), active compounds read low",0.991
same,normalized growth,"S. cerevisiae deletion strains, locus YLR085C, strain ARP6, active compounds read low",0.943
same,normalized growth,"S. cerevisiae deletion strains, locus YLR262C, strain YPT6, active compounds read low",1.02
same,normalized growth,"S. cerevisiae deletion strains, locus YML094W, strain GIM5, active compounds read low",0.988
same,normalized growth,"S. cerevisiae deletion strains, locus YMR219W, strain ESC1, active compounds read low",0.989
same,normalized growth,"S. cerevisiae deletion strains, locus YMR263W, strain SAP30, active compounds read low",0.996
same,normalized growth,"S. cerevisiae deletion strains, locus YNL128W, strain TEP1, active compounds read low",0.987
same,normalized growth,"S. cerevisiae deletion strains, locus YNL153C, strain GIM3, active compounds read low",1.01
same,normalized growth,"S. cerevisiae deletion strains, locus YNL298W, strain CLA4 (second series), active compounds read low",0.984
same,normalized growth,"S. cerevisiae deletion strains, locus YNL322C, strain KRE1, active compounds read low",0.99
same,normalized growth,"S. cerevisiae deletion strains, locus YNR030W, strain Alg12, active compounds read low",0.998
same,normalized growth,"S. cerevisiae deletion strains, locus YPL055C, strain LGE1, active compounds read low",1
same,normalized growth,"S. cerevisiae deletion strains, locus YPL241C, strain CIN2, active compounds read low",0.988
same,normalized growth,"S. cerevisiae deletion strains, locus YPR135W, strain CTF4, active compounds read low",1.05
same,normalized growth,"S. cerevisiae strains, strain wild type, active compounds read low",0.98
